Bioassay records: PubChem, National Center for Advancing Translational Sciences (NCATS)
Sfp inh: qHTS Assay for Inhibitors of Bacillus subtilis Sfp phosphopantetheinyl transferase (PPTase); 310,000 tested, 3.5% active; AID 1490, 2009; 4'-phosphopantetheinyl transferase ffp (Bacillus subtilis), Q9F4F7; Biochemical Sfp PPTase activity, qHTS; Potency, µM, for inactives: largest response in the series, negative = inhibition, actives largely listed as inhibitors;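 further: the enzyme is Sfp with the accession as filed and its product quenches rhodamine fluorescence; potency means the concentration at half of the fitted maximal effect; 0% = enzyme reaction without inhibitor and -100% = no enzyme wells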
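After 15 min at room temperature with compound, 15 nM Sfp received 5 uM rhodamine-CoA plus 12.5 uM BHQ-2-ybbR (50 mM Hepes pH 7.6, 10 mM MgCl2). Rate came from the fluorescence difference over 30 min, ex 525/em 598 nm.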
miR-21 reporter: qHTS Assay for Modulators of miRNAs and/orActivators of miR-21. 340,000 tested, under 10 active. Potency, µM (top dose mostly 38.3 µM), for the others: at the highest dose activity change, positive = activation, most hits filed as activators. HeLa miR-21 FLuc reporter, luciferase, 48 h. AID 2288, 2010;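 further: % of control where 0% means no effect; miR-21 action dims this reporter so a rising signal means less miR-21 action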
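HeLa miR-21-FLuc reporter line, endogenous miR-21; 2000 cells/well in DMEM/10% FBS; compound titration up to ~40uM final, 48 h, 37 degree Celsius; luciferase detection reagent, 15 min lysis, CCD luminescence.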
Lamin A splicing: qHTS Assay for Modulators of Lamin A Splicing; HeLa LMNA splicing GFP/RFP minigene ratio, 48 h; Potency, µM (top dose mostly 46.1 µM), without a hit: at the top dose ratio change, negative = inhibition, most hits filed as inhibitors; 200,000 tested, 0.01% active; AID 1487, 2009; active means well fitted inhibition curve with a large enough effect in the signal ratio, with a control signal flat, not every such curve was filed as active; inconclusive means small, poorly fitted or top-dose-only effect, or effect the other way, or a change in a side signal; the % refers to the signal ratio; further: potency means the concentration at half of the fitted maximal effect; on the % scale 0 is the no-effect control and ±100 the full control effect
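S3 HeLa cells stably expressing lamin A-EGFP splicing minigene plus DsRed2, 600 cells/well, 48 h compound exposure at 37C. Laser-scanning cytometry; analysed as GFP (500-530 nm)/RFP (575-640 nm) total intensity ratio; 0.5% DMSO vehicle.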
KDM4E inh: qHTS Assay for Inhibitors of Human Jumonji Domain Containing 2E (JMJD2E) | JMJD2E catalytic domain, FDH-coupled NADH fluorescence (FDH is formaldehyde dehydrogenase) | Potency, µM (titrated, usually from 57.1 µM), for the others: top-dose activity change, negative = inhibition, most hits filed as inhibitors | 230,000 tested, 1.6% active; active means well fitted inhibition curve with a large enough effect, not every such curve was filed as active; inconclusive means small, poorly fitted or top-dose-only effect, or another doubt; inactive means no such curve, though single readings can be large or run the other way;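 further: potency means the concentration at half of the fitted maximal effect; 0% = wells with enzyme and -100% = buffer wells without enzyme; nearly all actives have a fitted effect of over 50% in size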
Target sequence (B2RXH2 1-337 limits assumed): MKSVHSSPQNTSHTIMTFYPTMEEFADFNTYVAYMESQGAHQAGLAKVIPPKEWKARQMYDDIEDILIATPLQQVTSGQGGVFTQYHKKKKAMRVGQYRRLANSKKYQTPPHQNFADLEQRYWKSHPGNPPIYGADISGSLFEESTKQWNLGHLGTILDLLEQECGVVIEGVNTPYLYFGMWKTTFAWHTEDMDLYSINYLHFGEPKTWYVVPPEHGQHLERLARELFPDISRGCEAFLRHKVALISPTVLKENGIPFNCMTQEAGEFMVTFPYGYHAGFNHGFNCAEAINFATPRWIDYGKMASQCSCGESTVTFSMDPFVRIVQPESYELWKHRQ
ALDH1A1 block: qHTS Assay for Inhibitors of Aldehyde Dehydrogenase 1 (ALDH1A1); Potency, µM (highest dose often 75.3 µM), for the others: at the top dose activity, negative = inhibition, actives largely listed as inhibitors; Purified ALDH1A1, NADH fluorescence, propionaldehyde substrate; 220,000 tested, 7.3% active; Aldehyde dehydrogenase 1A1 (Homo sapiens), P00352; AID 1030, 2008; active means well fitted inhibition curve with a large enough effect, not every such curve was filed as active; inconclusive means small, poorly fitted or top-dose-only effect, or another doubt; inactive means no such curve, though single readings can be large or run the other way;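 further: potency means the concentration at half of the fitted maximal effect; plate controls were no enzyme wells and a reference inhibitor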
Target sequence (P00352 whole entry, looked up): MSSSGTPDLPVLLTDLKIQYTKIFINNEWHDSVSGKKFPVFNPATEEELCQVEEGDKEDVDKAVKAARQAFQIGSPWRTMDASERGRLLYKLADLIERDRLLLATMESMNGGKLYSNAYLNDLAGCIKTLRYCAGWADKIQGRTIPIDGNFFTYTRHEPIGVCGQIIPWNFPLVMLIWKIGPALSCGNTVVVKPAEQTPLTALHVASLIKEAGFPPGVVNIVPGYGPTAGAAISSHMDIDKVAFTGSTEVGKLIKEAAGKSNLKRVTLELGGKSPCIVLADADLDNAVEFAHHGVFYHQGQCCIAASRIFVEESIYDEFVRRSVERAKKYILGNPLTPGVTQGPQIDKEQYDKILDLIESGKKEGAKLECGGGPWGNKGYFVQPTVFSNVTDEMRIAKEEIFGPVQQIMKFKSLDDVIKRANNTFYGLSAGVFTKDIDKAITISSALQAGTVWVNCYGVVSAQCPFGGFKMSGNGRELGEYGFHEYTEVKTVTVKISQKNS
G9a inh: qHTS Assay for Inhibitors of Histone Lysine Methyltransferase G9a | Histone-lysine N-methyltransferase EHMT2 (Homo sapiens), Q96KQ7 | G9a H3K9 monomethylation, AlphaScreen, 2 h | Potency, µM (titrated, usually from 102 µM), for inactives: top-dose activity, negative = inhibition, usual class: inhibitors | 350,000 tested, 8.8% active; further: potency means the concentration at half of the fitted maximal effect; on the % scale 0 is the no-effect control and ±100 the full control effect; nearly all actives have a fitted effect of over 75% in size
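Enzyme 20 nM + cpd, 15 min RT; add b-H3K9 pep 500 nM / SAM 20 uM; 2 h RT; anti-H3K9me1 Ab 0.5 ug/mL + SA donor / anti-rabbit acceptor beads 20 ug/mL each, 10 min; AlphaScreen read.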
* hit, by the source's call; ? = inconclusive; · = no result shown; ! = a repeat was not active; [ ] = dose if it differs, or a comment. An excerpt weighted towards active compounds, which were near 13% of everything screened. Unless noted, the call rests on the fitted dose curve; in most records, active means well fitted curve in the direction sought with a large enough effect; inconclusive means small, poorly fitted or top-dose-only effect, or another doubt; inactive means no such curve, though single readings can be large; an effect the other way counts as inactive or inconclusive.

SMILES | Sfp inh | miR-21 reporter | Lamin A splicing | KDM4E inh | ALDH1A1 block | G9a inh
O=C(NC1CCN(S(=O)(=O)c2ccccc2)CC1)c1ccccc1 | 0% | -2% | · | · | · | ·
O=C(O)c1cccc(Nc2nc3ccccc3nc2NS(=O)(=O)c2cccs2)c1 | 14% | 4% | · | · | · | 45µM*
COc1ccc(C(=O)/C=C(\C)Nc2ccc3c(c2)OCO3)cc1 | -30% | -49% | -5% | 2% | ? | 71µM*
O=C(/C(C=Nc1ccc(F)cc1)=C(/O)c1ccco1)C(F)(F)F | 2% | -74% | -4% | 1% | -2% | 40µM*
Cn1cccc1C(=O)N1CCC[C@@]2(CCN(Cc3ccccc3)C2)C1 | 10% | · | · | · | -9% | 8%[12.7 µM]
O=C(c1cccs1)N1CCc2c([nH]c3ccccc23)C1c1ccccn1 (stereo not drawn) | -7% | -8% | · | -7% | -9% | 45µM*
O=C(/C=C/c1ccccc1)Nc1nc(-c2cccs2)ns1 | · | -18% | -2%[46 µM] | · | · | 6%[59 µM]
C#CCOCCOCCOCCNc1nc(N2CCN(C(=O)[C@H]([C@@H](C)O)n3cc(CCCCN)nn3)CC2)nc(N2CCN(C(=O)[C@H]([C@@H](C)CC)n3cc(CCCN=C(N)N)nn3)CC2)n1 | 0% | -7% | -2% | -9% | 4% | 50µM*
CCC(CO)Nc1ncc([N+](=O)[O-])cc1C#N (stereo not drawn) | 15% | -2% | -9% | 0% | 12% | 8%[59 µM]
O=C(c1cccc(Cl)c1)N1c2ncnn2C2(CCCCC2)[C@@H]2CCCC[C@@H]21 | · | 26% | ? | · | · | -7%[59 µM]
Cc1ccc(-c2cn3cccc(C)c3n2)cc1 | -15% | -21% | · | -1% | ? | ·
OC1(CNCc2cn[nH]c2-c2cc3ccccc3o2)CCCCC1 | 20% | 5% | -2%[46 µM] | 14% | 2% | 2%
COc1ccc(CN2CCN(Cc3ccccc3F)CC2)c(OC)c1 | ? | -7% | · | · | · | 50µM*
COc1cc(/C=C2\SC(=Nc3ccc(Cl)c(C(=O)O)c3)NC2=O)c(Br)c(Br)c1O | 8% | -2% | · | · | · | 32µM*
COC(=O)c1ccc(OC(=O)C2CSC3(C)CCC(=O)N23)cc1 (stereo not drawn) | · | · | · | · | · | 56µM*
CCOC(=O)c1c(C)oc2ccc(N(C(C)=O)S(=O)(=O)c3c(C)cc(C)cc3C)cc12 | · | -6% | · | · | · | -2%[59 µM]
CCCCC(=O)OCC(=O)N1N=C(c2c[nH]c3ccccc23)C(O)C1c1ccc(OC)cc1 (stereo not drawn) | 5% | 18% | · | · | · | -40%
FC(F)(F)c1cccc(-c2nn[nH]n2)c1 | 18% | -6% | ? | -4% | 6% | ?
Cc1nc(N=Nc2cc(S(=O)(=O)O)c3cc([N+](=O)[O-])cc(S(=O)(=O)O)c3c2)c(COP(=O)(O)O)c(C=O)c1O | 40µM*! | · | -21% | 7.9µM* | ? | 3.5µM*
CC1CN(C(=O)Nc2ccc(C(=O)NCCc3ccccc3Cl)cc2)c2ccccc2S1 (stereo not drawn) | · | -29% | · | · | · | 5%[59 µM]
CCN(CC)c1ccc2nc3ccccc3[n+](CC)c2c1 | ? | ? | · | · | · | 14µM*
CCN(CC(=O)NCc1ccc(F)cc1)CC(=O)Nc1ccc(S(=O)(=O)N2CCCC2)cc1 | ? | 7% | -11%[46 µM] | 4% | 11µM* | 0%
CCc1ccccc1NC(=O)Cn1nc(C)n2cccc2c1=O | 11% | 0% | · | · | · | 11%
O=C(CCc1nnc2n(Cc3ccccc3Cl)c(=O)c3ccccc3n12)Nc1ccc(F)c(F)c1 | · | 0% | · | · | · | 0%[59 µM]
COc1cc(C(=O)Nc2c(C(=O)O)[nH]c3ccccc23)cc(OC)c1OC | -5% | 4% | · | · | · | 16µM*
SMILES | Sfp inh | miR-21 reporter | Lamin A splicing | KDM4E inh | ALDH1A1 block | G9a inh
COC(=O)C(CC(=O)c1cccc(OC)c1)c1ccc(F)cc1 (stereo not drawn) | 5% | -4% | · | -9% | -8% | 90%
O=C(CCN1CCOCC1)N/N=C/c1cc(Br)cc(Br)c1O | -2% | 14% | ? | 28µM* | -1% | ·
CCN1CCOC(=O)C1CC(=O)Nc1cc(Cl)ccc1OC (stereo not drawn) | · | -19% | · | · | · | 7.9µM*
COc1ccc(N2CCN(C(=O)C3CCCN3S(=O)(=O)c3cccc4nsnc34)CC2)cc1 (stereo not drawn) | 15% | -2% | · | · | · | -20%
COc1cc(/C=N/Nc2nn3cnnc3c3ccccc23)ccc1O | 40µM* | -5% | -10% | -4% | -8% | 79µM*
O=C(NN=C1c2ccccc2-c2ccccc21)c1ccccc1Br | ? | -3% | -23% | -3% | -25% | -34%
CCCCNC(=O)C(CC)Sc1nnc(-c2cccc(F)c2)c(-c2cccc(F)c2)n1 (stereo not drawn) | · | ? | -3%[46 µM] | · | · | -30%[59 µM]
COC1CCN(Cc2c(C(=O)N3CCc4ccccc4C3)nc3ccc(Cl)cn23)CC1 | 8% | -9% | · | · | · | ·
Cc1cc(=O)[nH]c(SCCOc2ccc3c(c2)CCC3)n1 | -2% | -12% | 5% | -3% | 15% | 7%[59 µM]
CCC(c1nnnn1CCOC)N(Cc1cc2c(C)cc(C)cc2[nH]c1=O)CC1CCCO1 (stereo not drawn) | -10% | -9% | -3% | 0% | 11µM* | 10%[12.7 µM]
COC(=O)c1ccc(OCCCCN(C)Cc2ccccc2)cc1 | -27% | -3% | · | · | · | 10µM*
CCCCN(CC)Cc1ccc(CNC(=S)Nc2ccc(C)cc2Cl)o1 | -13% | 0% | -3%[46 µM] | -7% | ? | 35µM*
Cc1ccc2nc(N3C(=O)C(O)=C(C(=O)c4ccc(C)o4)C3c3cccc(O)c3)sc2c1 (stereo not drawn) | -24% | -18% | -19%[46 µM] | ? | -8% | 32µM*
CC1(C)CCC[C@]2(C)C3CC(=O)O[C@@]3(C)CC[C@H]12 (stereo partly drawn) | 7% | · | · | -2% | 20µM* | ·
CN=C1C([N+](=O)[O-])=CC=C2C1=NC1(CCCCC1)N2O | 8.9µM* | -4% | 6% | -4% | 8% | ?
OCCN1CCN(c2ncnc3c2c(-c2ccccc2)cn3-c2ccc(Br)cc2)CC1 | 22µM* | -3% | · | -29% | -3% | 35µM*
COc1cccc(N2C(=O)CC(N3CCC(C(N)=O)(N4CCCCC4)CC3)C2=O)c1 (stereo not drawn) | -6% | -9% | -6% | 5% | 10µM* | ?
Cc1ccc(/C=C/C(=O)NCCc2cccc(Cl)c2)o1 | 20µM* | 14% | · | · | · | -39%[0.501 µM]
